Measurements from the OligoGym collection.
Further: reference of the scale not given here.

What follows are sequences tested against CAPRIN1 (assay: pooled miR-30 sensor sort-seq; sequence = guide strand). Conditions: shRNA.
Sequence TAGATAATAACTCTTCTGGTAA has a sensor-assay potency score (higher = more potent) of -0.812. Sequence TTACATACTCTGTTGATTCAAC has a sensor-assay potency score (higher = more potent) of 0.0551. Sequence TTGATAGCCAGAGTAATCCCGG has a sensor-assay potency score (higher = more potent) of -0.0464. TTTCTTGTCGATCACCCCGAGA gave a sensor-assay potency score (higher = more potent) of -1.14. Sequence TATTGTTTTCTGAATATCTTGA has a sensor-assay potency score (higher = more potent) of 0.459. Sequence TTTACATTGATTCCACTGCTAT has a sensor-assay potency score (higher = more potent) of -0.568. Sequence TTTCTGAATATCTTGACTTAGT has a sensor-assay potency score (higher = more potent) of -0.78. TTGACTGAAAAACACGCTCAAC showed a sensor-assay potency score (higher = more potent) of -1.28. In the case of TACAGGAACTTGATTAGGCTGA, the sensor-assay potency score (higher = more potent) is reported as 0.0825. TAACATATTATGGTACACTGGC gave a sensor-assay potency score (higher = more potent) of 0.119. With AATATCTTGACTTAGTGCCATG the sensor-assay potency score (higher = more potent) was -1.68.

The sequences below were run against CASK in the same assay as above. Conditions: shRNA.
Work on TAGTAGTGTGTGAAGATGCTGA yielded a sensor-assay potency score (higher = more potent) of 0.139. For TTCATGTGCCACTACGTCGTGA, the sensor-assay potency score (higher = more potent) was -0.762. TTGTGCTCTTACATAGATCTGT gave a sensor-assay potency score (higher = more potent) of 0.417. For TTTTGAAACTGTACCAGCCGAA, the sensor-assay potency score (higher = more potent) was -0.413. TAAAGCATTCCATCTGAGCTAT was tested, and the sensor-assay potency score (higher = more potent) was -0.371. TTTCTCTGTTGATACATCGTCG showed a sensor-assay potency score (higher = more potent) of -0.203. TATATGTCTCCAATAACTCTAC showed a sensor-assay potency score (higher = more potent) of -0.605. Sequence TTACATAGATCTGTCGTCCTTT has a sensor-assay potency score (higher = more potent) of 0.751. For TAAAATACGCTTTAGTTCCTTT, the sensor-assay potency score (higher = more potent) was -0.108. With TAAGATGTCAGACTCCTTCTGC the sensor-assay potency score (higher = more potent) was 0.313. Work on ATTTGTGACTTGACACAGCGGC yielded a sensor-assay potency score (higher = more potent) of 0.473. Sequence TACATCGTCGTACAACACTGAA has a sensor-assay potency score (higher = more potent) of -1.22.

Each sequence was assayed against CASP8 in the same assay as above. Conditions: shRNA.
Sequence TAGATTTGCTCTACTGTGCAGT has a sensor-assay potency score (higher = more potent) of 0.44. TTTCTGCTGAAGTCCATCTTTT gave a sensor-assay potency score (higher = more potent) of -1.01. With TAATGATTTAAAATAATCCAAG the sensor-assay potency score (higher = more potent) was -1.15. ATAGATAACAATCTGAATCATA showed a sensor-assay potency score (higher = more potent) of -0.657. TACTGTGCAGTCATCGTGGGGC was tested, and the sensor-assay potency score (higher = more potent) was 0.503. For TTTACTTTCAATAACCACCCTG, the sensor-assay potency score (higher = more potent) was 0.433. In the case of TTCATAGTTCACTTCAGTCAGG, the sensor-assay potency score (higher = more potent) is reported as -0.715. TTTTGCAAAATTGTGATTGTTG showed a sensor-assay potency score (higher = more potent) of 0.0045. For TTCTTCTGAAATCTGATAGAGC, the sensor-assay potency score (higher = more potent) was -0.601. For TAAACTTTGTCCAAAGTCTGTG, the sensor-assay potency score (higher = more potent) was -0.0888. Work on TTAGTGTGAAAGTAGGCTGAGG yielded a sensor-assay potency score (higher = more potent) of -0.589. ATCTGATAGAGCATGACCCTGT was tested, and the sensor-assay potency score (higher = more potent) was -0.509. TTTCTTGTCATCCTTGTTGCTT gave a sensor-assay potency score (higher = more potent) of -0.189. For TTCATAGTCGTTGATTATCTTC, the sensor-assay potency score (higher = more potent) was -0.794. With TAGTTGATAGATAACAATCTGA the sensor-assay potency score (higher = more potent) was -0.246. Work on TAATAGATGATCGACCCTCCGC yielded a sensor-assay potency score (higher = more potent) of -0.463.
